tim10-1 inh: tim10-1 yeast growth inhibition | S. cerevisiae tim10-1 ts strain growth, BacTiter-Glo, 24 h | 330,000 tested, 2.2% active | AID 463190 | inhibition, % at 20 µM;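 active means inhibition of at least 40%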;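 further: mutant grown at 25 °C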
NALP1 yeast inh: NALP1 inhibition; S. cerevisiae NALP1/ASC/caspase-1 growth, X-gal OD620, 72 h; inhibition, % at 10 µM; 280,000 tested, 0.61% active; AID 2071; in the data active means inhibition mostly above about 24%, no sharp cut-off; inactive means mostly below about 32%
NALP3 yeast inh: inhibitors of NALP3 inflammasome in yeast | AID 2825 | inhibition, % at 10 µM | Yeast reconstituted NLRP3/ASC/caspase-1, beta-gal luminescence, 24 h | 330,000 tested, 0.39% active;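 active means inhibition of 50% or more; inactive means inhibition below 50%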
TIM10 inh: TIM10 yeast growth inhibition; S. cerevisiae TIM10 strain growth, BacTiter-Glo luminescence, 24 h; inhibition, % at 10 µM; 330,000 tested, 1.4% active;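 active means inhibition of 40% or more at the single tested concentration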;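 further: wild-type TIM10 isogenic control strain grown at permissive 25 °C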
tim23-1 inh: growth inhibitors of tim23-1 mutant yeast | S. cerevisiae tim23-1 growth, BacTiter-Glo luminescence, 24 h | inhibition, % at 20 µM | 330,000 tested, 1.3% active;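 active means growth inhibition of the mutant yeast at or above 50%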;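 further: temperature-sensitive mutant grown at 25 °C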
tim10-1 confirm: tim10-1 yeast growth inhibition, confirmed | S. cerevisiae tim10-1 ts strain growth, BacTiter-Glo, 24 h | inhibition, % at 20 µM | AID 463213 | shares compounds with tim10-1 inh | 7,400 tested, 56% active;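 active means inhibition of yeast growth at or above a set limit in either of two repeat tests at 20 µM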;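 further: tim10-1 mutant grown at permissive 25 °C to find synthetic lethal compounds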
TIM10 conf: TIM10 yeast growth inhibition, confirmed; shares compounds with TIM10 inh; S. cerevisiae tim10 strain growth, BacTiter-Glo luminescence, 24 h; inhibition, % at 10 µM; 4,600 tested, 63% active;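 active means inhibition of yeast growth at or above a set limit in either of two replicates at 10 µM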; further: this counterscreen used the strain with wild-type TIM10
tim23-1 conf: tim23-1 yeast growth inhibition, confirmed; shares compounds with tim23-1 inh; S. cerevisiae tim23-1 growth, BacTiter-Glo luminescence, 24 h; inhibition, % at 20 µM; 4,400 tested, 83% active; AID 463218;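 active means inhibition above about 39% in either of two replicate wells at 20 µM, limit read from the data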;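 further: temperature-sensitive tim23-1 mutant grown at 25 °C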
Numbers stand for hits; n = inactive; x = not tested or not shown. Compounds with a hit are over-represented: about 4% of the library has one in this group of screens.

SMILES | tim10-1 inh | NALP1 yeast inh | NALP3 yeast inh | TIM10 inh | tim23-1 inh | tim10-1 confirm | TIM10 conf | tim23-1 conf
FC(F)(F)c1nnc(-c2ccccc2)nc1Sc1ccc(Cl)cc1 | 51 | x | n | n | 62 | 49 | x | 47
COc1ccc(Br)cc1/C=N/Nc1cccc(C(=O)O)c1 | n | n | n | n | n | x | x | x
Cc1ccccc1-n1nnnc1SCC(=O)N(C)C1CCS(=O)(=O)C1 (centres undefined) | n | n | n | n | n | x | x | x
Cc1[nH]cnc1C(=O)N/N=C/c1ccc([N+](=O)[O-])s1 | n | n | n | n | n | x | x | x
Clc1ccc(CSc2nccn2Cc2ccccc2)cc1 | 48 | n | n | 60 | 51 | 44 | 44 | 54
c1cncc(-c2nnc(-c3cccnc3)nn2)c1 | 50 | n | n | n | 54 | 40 | x | 56
C=CCNC(=S)Nc1cccc([N+](=O)[O-])c1 | n | n | n | n | n | x | x | x
CCN(c1ccc(NC(=O)COC(=O)CCC(=O)c2ccc(F)cc2)cc1)C(C)C | n | n | n | n | n | x | x | x
N/C(=N\OC(=O)c1ccccc1)c1cccnc1 | n | n | n | n | n | x | x | x
CCc1cccc(CC)c1NC(=O)/C(C#N)=C/c1ccccc1C(F)(F)F | 41 | n | n | 57 | 55 | n | n | 42
O=C(CNc1cccc2ccccc12)N/N=C/c1ccccn1 | n | n | n | n | n | x | x | x
CCOC(=O)NNC(=S)Nc1c(C)n(C)n(-c2ccccc2)c1=O | n | n | n | n | n | x | x | x
CCCCN(C(=O)c1ccc(Cl)c(S(=O)(=O)N2CCOCC2)c1)c1c(N)n(CCC)c(=O)[nH]c1=O | n | x | n | n | n | x | x | x
Clc1ccc(Cl)c(-c2nn3c(COc4ccccc4)nnc3s2)c1 | n | n | n | n | n | x | x | x
Cc1ccc(C(=O)O/N=C2\CC3CCC2(C)C3(C)C)cc1 (centres undefined) | 67 | n | n | 76 | 66 | 67 | 75 | 68
O=C(CCc1nc2ccccc2c(=O)[nH]1)NNC(=O)COc1cccc(F)c1 | n | x | n | n | n | x | x | x
O=C(OCn1ncc(Cl)c(Cl)c1=O)c1cccc(C(F)(F)F)c1 | 71.5 | n | n | 53.0 | 73.7 | 72.2 | 39.3 | 71.8
Cc1c(NC(=O)c2ccc([N+](=O)[O-])o2)cccc1-c1nc2ncccc2o1 | 49 | n | n | 47 | 53 | 48 | 53 | 64
Cc1ccc(C(=O)NNC(=O)COC(=O)COc2ccccc2C#N)cc1 | n | x | n | n | n | x | x | x
CCOC(=O)C(Cc1ccccc1)NC(=O)CCc1c(C)nc2ncnn2c1C (centres undefined) | n | n | n | n | n | x | x | x
Cc1[nH]nc2c1C(c1ccc(-c3ccccc3C#N)o1)C(C#N)=C(N)O2 (centres undefined) | 56 | n | n | n | 86 | 55 | x | 68
C=CCNC(=O)/C(C#N)=C/c1c(C)nn(-c2ccccc2)c1Cl | 71 | n | n | 67 | 72 | 76 | 65 | 72
Cc1cccc(/C=N/NC(=O)c2ccc3c(c2)OCCO3)c1O | 50 | n | n | 65 | 63 | 46 | 68 | 76
CCCCCN(C(=O)CCC(=O)OCCOc1ccccc1Cl)c1c(N)n(CCCC)c(=O)[nH]c1=O | n | x | n | n | n | x | x | x
O=C(CC1SC2=NCCN2C1=O)Nc1ccc(Br)cc1 (centres undefined) | n | n | n | n | n | x | x | x
SMILES | tim10-1 inh | NALP1 yeast inh | NALP3 yeast inh | TIM10 inh | tim23-1 inh | tim10-1 confirm | TIM10 conf | tim23-1 conf
Fc1ccccc1NC(=S)NCCc1ccccc1 | n | n | n | n | n | x | x | x
O=c1c2ccccc2c(-c2ccc(O)cc2)nn1-c1cccc(C(F)(F)F)c1 | 42 | n | n | 53 | 57 | 36 | n | 56
Cc1cc(C(C#N)c2ccc(Cl)cc2)c(Cl)cc1NC(=O)c1cc(I)cc(I)c1O (centres undefined) | 42.8 | x | n | n | 70.5 | 44.8 | x | 60.8
O=C(/C=C/c1cccc(F)c1)N1CCN(c2ccccn2)CC1 | n | n | n | n | n | x | x | x
N/C(=N\OC(=O)c1cccs1)c1ccc(Cl)cc1 | 69 | x | n | 84 | 82 | 53 | 84 | 91
CC(=O)n1c2c(c3ccccc31)OC(N)=C(C#N)C2c1ccc(C(C)C)cc1 (centres undefined) | 42 | 34 | n | n | 55 | 37 | x | 52
N/C(=N\OC(=O)/C=C/c1ccccc1)c1ccncc1 | n | n | n | n | n | x | x | x
NNC(=O)c1cc2c(s1)-c1cc(Cl)ccc1SC2 | 57 | x | n | n | 55 | 44 | x | 49
S=C(NCCc1ccc(Cl)cc1)Nc1ccc(Cl)cc1Cl | 50 | n | n | 48 | 60 | 56 | 44 | 66
Cc1nc2c(ccc3nc(NC(=O)C4CC4)sc32)s1 | 53 | n | n | 65 | 68 | 54 | 54 | 71
CC(=O)NC(c1cc(Cl)c2cccnc2c1O)C1CC1 (centres undefined) | n | x | n | n | n | x | x | x
N/C(=N\OC(=O)c1cccc(Br)c1)c1ccc([N+](=O)[O-])cc1 | n | n | n | n | n | x | x | x
COCCCn1c(SCC(=O)N2CC(=O)Nc3ccccc32)nnc1-c1ccoc1C | n | n | n | n | n | x | x | x
Cc1[nH]c2ccccc2c1C(=O)C(C)OC(=O)C1CCC1 (centres undefined) | n | x | n | n | n | x | x | x
COc1ccc(/C=C2\SC(=O)NC2=S)cc1OC | 41 | n | n | n | 52 | 37 | x | 48
Cc1ccsc1C(=O)OCC(=O)c1cc(C)n(C)c1C | n | x | n | n | n | x | x | x
O=C(Nc1cccc(-c2cnc3ccccc3n2)c1)c1ccco1 | n | n | n | n | n | x | x | x
O=C(NCc1ccc(Cl)cc1)c1ccc(NC(=O)C2CCCO2)cc1 (centres undefined) | n | n | n | n | n | x | x | x
COc1ccccc1CNC(=O)CN1C(=O)COc2ccc(S(=O)(=O)N3CCCCC3)cc21 | n | n | n | n | n | x | x | x
Cc1ccccc1C(=O)O/N=C(\N)Cc1cccs1 | 67 | n | n | 90 | 77 | 70 | 69 | 80
C=CCNC(=O)/C(C#N)=C/c1ccccc1[N+](=O)[O-] | 46 | n | n | 50 | 56 | 48 | n | 46
COc1ccc(-c2cc(-c3cc(OC)ccc3O)[nH]n2)cc1 | 44 | n | n | 51 | 59 | 29 | 42 | 61
CCCCCN(C(=O)CCC(=O)OCc1cccc(F)c1)c1c(N)n(CCCC)c(=O)[nH]c1=O | n | x | n | n | n | x | x | x
Cc1ccsc1/C=N/Nc1nc(=O)[nH]nc1C | 52 | n | n | 43 | 50 | 50 | 48 | 56
N#C/C(=C\c1cccc([N+](=O)[O-])c1)C(=O)NCC1CCCO1 (centres undefined) | 57 | n | n | 57 | 77 | 52 | 45 | 72

Bioassay records from PubChem.
